Calls of active or inactive are those of the source. Unless noted, no stated cut-off is given here; in the data, active means inhibition above about 80%; inactive means the rest.
Experiments:
[1] = system: Aerobactin synthetase IucA (Klebsiella pneumoniae); assay: inhibition of K. pneumoniae IucA enzyme – biochemical, Tocris library, absorbance (AID 1345561; call rule not given here;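 further: 100% = enzyme without compound and 0% = no enzyme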); details: purified IucA enzyme assay, absorbance (OD) read-out; stronger effect = lower value;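 tested at 8 µM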
[2] = viability loss with induced miR-34 in A549 – imaging, A549 dox-inducible miR-34, nuclei and caspase counts, primary screen (AID 1347080;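 active means compounds whose cell count with miR-34 switched on is under 0.7 times the count with it off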); details: A549 miR-34 inducible, Hoechst nuclei count, 48 h
[3] = galactose survival enhancers in mitochondrial complex I cybrids – cell-based, galactose medium, ATP luminescence, primary screen (AID 1645843;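 active means z-score of at least 1.8 in each of two replicates, scored against plate mean and spread of sample wells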;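 further: positive z means more ATP and so rescue of galactose-driven cybrid death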); details: complex I mutant cybrid cells, 72 h, stronger effect = higher value
[4] = P. berghei load reduction in hepatocytes – cell-based, HepG2, luciferase luminescence, HepG2 viability, primary screen (AID 624349; in the data active means parasite load remaining mostly below about 12%, no sharp cut-off; inactive means mostly above about 10%;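 further: 100% = mean of DMSO negative control wells on the same plate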); details: P. berghei liver stage in HepG2, luciferase luminescence, concentration not given here; parasite load remaining: stronger effect = lower value; viability: measured here: HepG2 viability without parasites
[5] = compounds altering circadian rhythm period length – cell-based, LOPAC library, luminescence reporter (AID 2774; call rule not given here;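 further: values are relative to mean of DMSO wells on each plate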); details: circadian reporter cells, at 7 µM, actives lie on both sides
[6] = growth inhibition, single agent or in combination, cell-based, chromothripsis tumors, cisplatin or BGB combos (AID 1671449); details: LFS_MB_P medulloblastoma cells;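 further: cells exposed for 96 hours; 0% = vehicle DMSO and 100% = killing by high DMSO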
[7] = growth inhibition, single agent and combos, cell-based, chromothripsis tumors, cisplatin or BGB combos (AID 1671450); details: HDN33 neuroblastoma cells, stronger effect = higher value;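 further: cells exposed to compound for four days; 0% = vehicle DMSO and 100% = cell killing by high DMSO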
[8] = growth inhibition, single agents and combos, ICB984, cell-based, cisplatin or BGB combos, synergistic combos for chromothripsis tumors (AID 1671451; call rule not given here;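 further: cells exposed for 96 hours before readout; 0% = vehicle DMSO and 100% = killing by high DMSO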); details: ICB984 medulloblastoma cells, drug combinations, stronger effect = higher value
[9] = growth inhibition, single agents and combos, LFS_MB_1R, cell-based, cisplatin or BGB combos, synergistic combos for chromothripsis tumors (AID 1671452); details: LFS_MB_1R medulloblastoma cells, stronger effect = higher value;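 further: cells exposed for 96 hours before readout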
[10] = growth inhibition, single agents and combos, HTB85, cell-based, BGB or cisplatin IC20 combos, synergistic combos for chromothripsis tumors (AID 1671453); details: HTB85 osteosarcoma cells, drug combinations, stronger effect = higher value;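 further: cells exposed for 96 hours before readout; 0% = vehicle DMSO and 100% = high DMSO killing control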
[11] = growth inhibition, single agents and combos, CRL2098, cell-based, BGB or cisplatin IC20 combos, synergistic combos for chromothripsis tumors (AID 1671454); details: CRL2098 osteosarcoma cells, drug combinations, stronger effect = higher value;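 further: cells exposed for 96 h before readout; 0% = vehicle DMSO and 100% = killing by high DMSO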
[12] = growth inhibition, single agents and combos, HD-MB03, cell-based, BGB or cisplatin IC20 combos, synergistic combos for chromothripsis tumors (AID 1671455; in the data active means inhibition above about 83%;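 further: 0% = vehicle DMSO and 100% = high DMSO as cytotoxic control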); details: HD-MB03 medulloblastoma cells, stronger effect = higher value
[13] = growth inhibition, single agents and combos, UWB1.289, cell-based, BGB or cisplatin combos, synergistic combos for chromothripsis tumors (AID 1671456); details: UWB1.289 ovarian carcinoma cells, stronger effect = higher value;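 further: cells exposed to compound for four days; 0% = vehicle DMSO and 100% = killing by high DMSO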
[14] = growth inhibition, single agents and combos, LFS_MB_2R, cell-based, cisplatin combos, synergistic combos for chromothripsis tumors (AID 1671457); details: LFS_MB_2R medulloblastoma cells, stronger effect = higher value;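 further: cells exposed to compound for four days before readout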
[15] = growth inhibition, MDA-MB-436, cell-based, BGB or cisplatin combos, synergistic combos for chromothripsis tumors (AID 1671458; call rule not given here;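 further: cells exposed for 96 hours; 0% = vehicle DMSO and 100% = killing by high DMSO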); details: MDA-MB-436 breast carcinoma growth inhibition, drug combinations, stronger effect = higher value
[16] = UWB1.289_BRCA1 ovarian cancer growth, cell-based, BGB or cisplatin combinations (AID 1671459); details: UWB1.289 BRCA1 ovarian carcinoma, drug combinations, stronger effect = higher value
[17] = drug combination toxicity in non-malignant astrocytes – cell-based, BGB or cisplatin IC20 combos, cytotoxicity control for chromothriptic childhood tumor combination screen (AID 1671460); details: Human astrocytes, viability inhibition, drug combinations, at 0.5 µM, stronger effect = higher value;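 further: cells exposed to compounds for 96 hours before viability readout; 0% = vehicle and 100% = killing control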
[18] = BT084 cell growth, single and combined drugs, ICGC_MB145, cisplatin and BGB IC40 combos (AID 1671461); details: BT084 medulloblastoma cells, drug combinations, stronger effect = higher value;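 further: cells exposed to drugs for 96 hours; 0% = vehicle DMSO and 100% = high DMSO full killing control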
[19] = RCMB18 cell growth, single agent and combined, cisplatin and BGB IC40 combos (AID 1671462); details: RCMB18 medulloblastoma cells, stronger effect = higher value;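 further: cells exposed to compound for four days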
[20] = CRL1545 cell growth, single agent and combined, cisplatin and BGB IC20 combos (AID 1671464); details: CRL1545 osteosarcoma cells, stronger effect = higher value;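 further: cells exposed to compound for 96 hours before readout; 0% = vehicle DMSO and 100% = high DMSO killing control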
[21] = stronger effect = lower value, cell number ratio, induced over uninduced
[22] = measured here: relative caspase fold change +Dox/-Dox
[23] = measured here: total cells with miR-34 induction, stronger effect = lower value
[24] = measured here: total cells without miR-34 induction
[25] = measured here: combination with BGB IC40, at 0.05 µM
[26] = measured here: with BGB IC20 combination, at 0.5 µM
[27] = measured here: with cisplatin IC20 combination, at 0.5 µM
[28] = measured here: combination with cisplatin, at 0.5 µM
[29] = measured here: combination with cisplatin, at 5 µM

In the case of `CN1CCN(C(=O)c2nc3ccc(Cl)cc3[nH]2)CC1`, the remaining activity [1] was 102% (inactive), the fold change [2, 21] was 0.91 (inactive) and the fold change [2, 22] was 1.56. For the same compound, the cell count [2, 23] was 8900, the cell count [2, 24] was 9780 and the z-score [3] was 0.84 (inactive).
For `c1ccc(CN2CCC3(CCc4ccccc43)CC2)cc1`, the remaining activity [1] was 97.3% (inactive), the fold change [2, 21] was 0.952 (inactive) and the fold change [2, 22] was 0.584. The cell count [2, 23] was 8830, the cell count [2, 24] was 9280 and the z-score [3] was 0.76 (inactive).
In the case of `CCN(CC)CCCCN1c2ccccc2Oc2ccc(Cl)cc21`, the parasite load remaining [4] was 45.6% (inactive), the viability [4] was 112% and the remaining activity [1] was 88.2% (inactive). For the same compound, the fold change [2, 21] was 1.24 (inactive), the fold change [2, 22] was 0.706 and the cell count [2, 23] was 276. For the same compound, the cell count [2, 24] was 224 and the z-score [3] was -0.7 (inactive).
In the case of `Cc1c(CC(C)(C)C(=O)O)n(Cc2ccc(Cl)cc2)c2ccc(F)cc12`, the period change [5] was -0.04 h (inactive), the remaining activity [1] was 112% (inactive) and the fold change [2, 21] was 0.952 (inactive). The fold change [2, 22] was 0.72, the cell count [2, 23] was 8220 and the cell count [2, 24] was 8630. For the same compound, the z-score [3] was 0.1 (inactive).
In the case of `O=C(OCCN1CCCCC1)c1c[nH]c2ccccc12`, the period change [5] was -0.005 h (inactive), the remaining activity [1] was 82.2% (inactive) and the fold change [2, 21] was 0.911 (inactive). The fold change [2, 22] was 0.811, the cell count [2, 23] was 9250 and the cell count [2, 24] was 10200. The z-score [3] was 0.69 (inactive).
For `O=c1[nH]cnc2ccccc12`, the remaining activity [1] was 102% (inactive), the fold change [2, 21] was 0.942 (inactive) and the fold change [2, 22] was 1.88. The cell count [2, 23] was 8900, the cell count [2, 24] was 9450 and the z-score [3] was -0.085 (inactive). The inhibition ([6]; at 0.5 µM, stronger effect = higher value) was -17.1% (inactive), the inhibition ([6]; measured here: combination with BGB IC20, at 0.005 µM) was -35.2% and the inhibition ([6]; measured here: combination with BGB IC40, at 0.005 µM) was -30.5%. It also gave an inhibition [6, 25] of -20.2%, an inhibition ([6]; measured here: combination with cisplatin, at 0.5 µM, stronger effect = higher value) of -41% and an inhibition ([6]; measured here: combination with cisplatin, at 5 µM, stronger effect = higher value) of -52.6%. The inhibition ([7]; BGB combo, at 5 µM) was -24.4%, the inhibition ([7]; at 0.5 µM) was -4.24% (inactive) and the inhibition ([7]; cisplatin combo, at 5 µM) was 7.34%. The inhibition [7, 26] was 2.06%, the inhibition [7, 27] was -23.5% and the inhibition ([7]; single agent, at 5 µM) was 3.32%. It also gave an inhibition ([8]; BGB IC20 combo, at 0.005 µM) of -9.29%, an inhibition ([8]; BGB IC40 combo, at 0.005 µM) of -31.8% and an inhibition ([8]; BGB IC40 combo, at 0.05 µM) of -19.2%. The inhibition ([8]; at 0.5 µM) was -16.4% (inactive), the inhibition ([8]; cisplatin combo, at 0.05 µM) was -23.5% and the inhibition ([8]; cisplatin combo, at 0.5 µM) was -12.5%. The inhibition ([8]; cisplatin combo, at 5 µM) was -22.5%, the inhibition ([8]; measured here: 5 uM single agent, at 5 µM) was -4.22% and the inhibition ([9]; at 0.5 µM) was -18.8% (inactive). The inhibition [9, 25] was -25.1%, the inhibition [9, 28] was -17.4% and the inhibition [9, 29] was -38.3%. The inhibition ([10]; at 0.5 µM) was -3.81% (inactive), the inhibition ([10]; measured here: with BGB IC20, at 0.5 µM) was -2.72% and the inhibition ([10]; measured here: with BGB IC20, at 5 µM) was 7.21%. It also gave an inhibition ([10]; measured here: with cisplatin IC20, at 0.5 µM) of 2.1%, an inhibition ([10]; measured here: with cisplatin IC20, at 5 µM) of -54.4% and an inhibition ([10]; single agent, at 5 µM) of -7.3%. For the same compound, the inhibition ([11]; at 0.5 µM) was -61.6% (inactive), the inhibition ([11]; measured here: combination with BGB at IC20, at 0.5 µM) was -35.5% and the inhibition ([11]; measured here: combination with cisplatin at IC20, at 0.5 µM) was -103%. For the same compound, the inhibition ([12]; at 0.5 µM) was 4.79% (inactive), the inhibition ([12]; measured here: combo with BGB at IC20, at 0.5 µM) was 10.7% and the inhibition ([12]; measured here: combo with cisplatin at IC20, at 0.5 µM) was 11.6%. The inhibition ([13]; at 0.5 µM) was 2.5% (inactive), the inhibition ([13]; measured here: inhibition with BGB combination, at 0.05 µM) was -5.21% and the inhibition ([13]; measured here: inhibition with cisplatin combination, at 0.05 µM) was -17.2%. The inhibition ([14]; at 0.5 µM) was -8.8% (inactive), the inhibition [14, 28] was -21.4% and the inhibition [14, 29] was -15.8%. The inhibition ([15]; at 0.5 µM) was -5.02% (inactive), the inhibition ([15]; measured here: BGB combination, at 0.5 µM) was -15% and the inhibition ([15]; measured here: BGB combination, at 5 µM) was -20.2%. The inhibition ([15]; measured here: cisplatin combination, at 0.5 µM) was -1.15%, the inhibition ([15]; measured here: cisplatin combination, at 5 µM) was -18.2% and the inhibition ([16]; BGB combination, concentration series, at 5 µM) was 11.1%. The inhibition ([16]; at 0.5 µM) was 0.09% (inactive), the inhibition ([16]; cisplatin combination, concentration series, at 5 µM) was -4.56% and the inhibition [17] was 12.5% (inactive). The inhibition ([17]; measured here: combo with BGB IC20) was -1.33%, the inhibition ([17]; measured here: combo with cisplatin IC20) was 21.8% and the inhibition ([18]; at 0.5 µM) was -14% (inactive). For the same compound, the inhibition ([18]; cisplatin combination, at 0.5 µM) was -49.4%, the inhibition ([18]; cisplatin combination, at 5 µM) was -11.8% and the inhibition ([18]; measured here: BGB IC40 combination 0.05 uM, at 0.05 µM) was -51.7%. For the same compound, the inhibition ([18]; single agent, at 5 µM) was 12.2%, the inhibition ([19]; at 0.5 µM) was -16.1% (inactive) and the inhibition ([19]; cisplatin combo, at 5 µM) was -26.7%. It also gave an inhibition ([19]; measured here: BGB IC40 combination, at 0.05 µM) of -1.26%, an inhibition [19, 28] of -25.5% and an inhibition ([19]; single agent, at 5 µM) of -13.2%. The inhibition ([20]; at 0.5 µM) was 0.67% (inactive), the inhibition [20, 26] was -3.84% and the inhibition [20, 27] was 1.34%. For the same compound, the inhibition ([20]; single agent, at 0.05 µM) was -24.3% and the inhibition ([20]; single agent, at 5 µM) was -5.49%.
